Bioassay records from PubChem BioAssay.
Many of the other results were omitted from the sample, so hits are more common in it than they were.
NS1 function inh: qHTS Assay for Inhibitors of Influenza NS1 Protein Function. Potency, µM (series often up to 46.1 µM), inactives show at the highest dose activity, positive = more growth. hit rate 0.4% among 270,000. AID 2326, 2010; further: potency means the concentration at half of the fitted maximal effect; actives are rising curves; nearly all actives have a fitted effect of over 50% in size
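S. cerevisiae expressing influenza A NS1, grown in glucose, washed, then diluted 1:100 into pH 6.0 -URA galactose medium with 23 nl compound. Growth recovery read as OD600; NS1-free strain serves as control.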
SARS PLpro yeast: qHTS of Yeast-based Assay for SARS-CoV PLP. S. cerevisiae expressing SARS-CoV PLpro, growth rescue. Potency, µM (top dose mostly 32.9 µM), for the others: at the highest dose activity, positive = growth rescue, usual class: activators. hit rate 0.19% among 330,000. AID 485353, 2010; further: potency means the concentration at half of the fitted maximal effect; 0% is about no effect; nearly all actives have a fitted effect of over 55% in size
TbPYK inhibitor: qHTS of Trypanosoma Brucei Inhibitors; pyruvate kinase (Trypanosoma brucei), Q57TT1; TbPYK enzyme, Kinase-Glo Plus ATP luminescence, 45 min; Potency, µM (titrated, usually from 76.8 µM), inactives show at the top dose activity, negative = inhibition, most hits filed as inhibitors; hit rate 0.12% among 410,000; active means well fitted curve in the direction sought with a large enough effect; inconclusive means small, poorly fitted or top-dose-only effect, or another doubt; inactive means no such curve, though single readings can be large; an effect the other way counts as inactive or inconclusive; further: potency means the concentration at half of the fitted maximal effect; on the % scale 0 is the no-effect control and ±100 the full control effect; nearly all actives have a fitted effect of over 50% in size
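Activity of T. brucei pyruvate kinase was followed by Kinase-Glo Plus luminescence after the enzyme reacted 45 min at room temperature with 130 uM ADP (final) and substrate. Test compounds were added before ADP at multiple concentrations.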
LmPK inhibitor: qHTS Assay for Inhibitors of Leishmania Mexicana Pyruvate Kinase (LmPK). purified LmPK, Kinase-Glo ATP luminescence, 1 h. AID 1721, 2009. hit rate 0.37% among 290,000. Potency, µM (titrated, usually from 57.5 µM), inactives show top-dose activity change, negative = inhibition, hits mostly inhibitors; active means well fitted curve in the direction sought with a large enough effect; inconclusive means small, poorly fitted or top-dose-only effect, or another doubt; inactive means no such curve, though single readings can be large; an effect the other way counts as inactive or inconclusive; further: potency means the concentration at half of the fitted maximal effect; on the % scale 0 is the no-effect control and ±100 the full control effect
Target sequence (Q27686 whole entry, looked up): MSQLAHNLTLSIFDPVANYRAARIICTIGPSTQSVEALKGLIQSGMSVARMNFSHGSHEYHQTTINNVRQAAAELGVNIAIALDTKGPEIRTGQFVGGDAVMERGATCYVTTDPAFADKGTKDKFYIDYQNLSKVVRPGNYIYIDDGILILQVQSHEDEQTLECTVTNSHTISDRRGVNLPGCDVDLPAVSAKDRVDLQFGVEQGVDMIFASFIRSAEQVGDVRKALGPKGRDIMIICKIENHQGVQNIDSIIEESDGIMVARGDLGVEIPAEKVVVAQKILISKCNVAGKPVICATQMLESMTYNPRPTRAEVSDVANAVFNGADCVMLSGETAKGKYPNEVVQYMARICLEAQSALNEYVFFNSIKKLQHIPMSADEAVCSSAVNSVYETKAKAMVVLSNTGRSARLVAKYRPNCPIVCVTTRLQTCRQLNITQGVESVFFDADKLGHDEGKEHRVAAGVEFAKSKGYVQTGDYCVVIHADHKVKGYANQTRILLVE
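qHTS format; LmPK 0.1 nM; substrates PEP 0.5 mM and ADP 0.1 mM. One-hour room-temperature incubation, then coupled luciferase luminescence; 0.5 nM enzyme wells mark activation.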
Cycloheximide cs: Cycloheximide Counterscreen for Small Molecule Inhibitors of Shiga Toxin; hit rate 12% among 300,000; cell reporter, cycloheximide protein synthesis inhibition counterscreen; max response, %; AID 2314, 2010; in the data active means max response mostly above about 13%, no sharp cut-off; inactive means mostly below about 14%; further: read at 38.3 µM for the half of the compounds with a filed dose; 0% is about no effect
Shiga toxin inh: A qHTS for Small Molecule Inhibitors of Shiga Toxin; Vero cells, Shiga toxin protein synthesis inhibition reporter; inhibition, % at 38.7 µM; hit rate 9.2% among 290,000; AID 2315, 2010; in the data active means inhibition mostly above about 28%, no sharp cut-off; inactive means mostly below about 43%; further: 0% is about no effect
* hit, by the source's call; ? = inconclusive; nt = no result given; + = active, no number; [ ] = dose if it differs, or a comment. Unless noted, the call rests on the fitted dose curve.

SMILES	NS1 function inh	SARS PLpro yeast	TbPYK inhibitor	LmPK inhibitor	Cycloheximide cs	Shiga toxin inh
COc1ccc2oc(=O)c(-c3csc(Nc4ccc(O)cc4)n3)cc2c1	?	1%	-8%	2%	46*	85*
COc1ccc(NC(=O)CCC(=O)c2cccs2)c(OC)c1	3%	1%	7%	0%	31*	77*
O=S(=O)(Cc1ccccc1)N1CCc2ccccc21	-10%	-5%	nt	-14%	13*	34*
O=C(Cn1nnc2ccccc21)c1cccc([N+](=O)[O-])c1	19%	8%	-11%	4%	3	6
CC1CCN(C(=O)c2ccc(N(C)S(C)(=O)=O)cc2)CC1	1%	5%	7%	0%	1	-7
N#C/C(=N\Nc1ccc(S(=O)(=O)N2CCCCCC2)cc1)C(N)=S	2%	7%	-9%	-2%	19	32
Cc1ccc(-c2nc(CSCC(=O)N3CCCC3)c(C)o2)cc1	4%	1%	nt	-8%	13	37
O=C(Nc1cccc(-c2nnc(-c3ccccc3)o2)c1)C1CC1	-12%	1%	3%	0%	27	28
COc1cc(/C=N/n2c(C)n[nH]c2=S)ccc1OCc1ccc(F)cc1	-27%	8%	?	-1%	48*	65*
CCCNC(=O)c1csc(Nc2cccc3ccccc23)n1	-167%	-19%	-8%	5%	-2	nt
Cc1ccc(-c2cc(C(=O)NCc3ccccn3)no2)cc1	-15%	-11%	0%	1%	45*	85*
Nc1c(C(=O)c2ccco2)oc2ccccc12	nt	-1%	nt	4%	21*	24*
O=C(NCCc1ccccc1)c1cccc(Br)n1	nt	nt	nt	nt	78*	+
O=[N+]([O-])c1ccc2nc(CCCc3nc4ccc([N+](=O)[O-])cc4[nH]3)[nH]c2c1	-1%	-1%	-14%	-1%	15	53*
COc1ccc2cc(C(=O)NC3CCCCC3)c(=O)oc2c1	9%	-2%	0%	-16%	-1	-17
Cc1nnc(SCc2ccc(C(=O)Nc3cc(Cl)ccc3C)cc2)s1	-8%	16%	-5%	4%	13	36
O=C(c1c(F)cccc1F)N1CCCC(c2nc(-c3cccs3)no2)C1 (centres undefined)	2%	0%	0%	5%	25	131*
Cc1ccc(C)c(NC(=O)C(=O)NCC(c2cccnc2)N2CCN(c3ccc(F)cc3)CC2)c1 (centres undefined)	nt	nt	2%	nt	nt	nt
Nc1nnc(CSCc2ccccc2)s1	0%	-1%	0%	3%	-2	-2
COC(=O)c1cc(O)c(OCc2ccccc2)c(O)c1	-11%	-15%	7%	0%	18*	15
COc1ccc(C)cc1NC(=S)N1CCN(c2ccccn2)CC1	9%	-23%	8%	-1%	35*	62*
O=Nc1[nH]c(=O)c(/C=C(\O)c2ccccc2)nc1NO	4%	0%	-5%	-2%	59*	62*
CCOC(=O)c1sc(NCC2CCCO2)nc1C (centres undefined)	1%	-3%	-11%	1%	+	10
NS(=O)(=O)c1c(Sc2ccccc2C(=O)O)ccc2ccccc12	9%	2%	-3%	-1%	30*	nt
OCCCNc1ncnc2c1cnn2-c1ccc(Cl)cc1	3%	-3%	5%	-4%	52*	75*
SMILES	NS1 function inh	SARS PLpro yeast	TbPYK inhibitor	LmPK inhibitor	Cycloheximide cs	Shiga toxin inh
CN(C)c1ccc(NC(=O)CSc2nnc(-c3cnccn3)n2C)cc1	10%	4%	0%	1%	13*	37
CN(C(=O)CSc1nnc(-c2ccc(F)cc2)n1C)C1CCS(=O)(=O)C1 (centres undefined)	nt	-4%	5%	nt	nt	nt
S=c1[nH]nc(-c2ccc3ccccc3n2)n1-c1ccc2ncccc2c1	25%	-13%	4µM*	14µM*	3	15
CCOc1ccc2[nH]c3c(c2c1)CNCC3	8%	1%	-6%	-4%	-1	-2
O=C(NCCc1cccs1)C1CC(c2c(Cl)cccc2Cl)=NO1 (centres undefined)	-26%	6%	-3%	2%	40*	46
CCc1ccccc1NC(=O)N1CCc2ccccc21	-33%	-2%	4%	4%	16*	53*
CC1CCCCN1C(=O)c1ccccc1OC1CCN(S(C)(=O)=O)CC1 (centres undefined)	3%	1%	11%	2%	-4	3
Cc1ccnc(SCC(=O)N2CCc3ccccc32)n1	-5%	1%	-2%	-7%	32*	73*
CCN(CC)CCCN1C(=O)C(O)=C(C(=O)c2ccco2)C1c1ccc(OC(C)C)cc1 (centres undefined)	5%	-1%	2%	-7%	22*	40
CCNC(=O)c1ccc(NS(=O)(=O)c2ccc3[nH]c(=O)[nH]c3c2)cc1	-1%	-5%	1%	-10%	30*	46*
COC(=O)Cn1c(SCCOc2ccccc2OC)nc2ccccc21	nt	nt	2%	nt	nt	nt
COc1ccc(N2CC3=C(C2=O)C(c2ccc(Br)cc2)NC(=O)N3C)cc1 (centres undefined)	nt	nt	-5%	nt	nt	nt
O=C(OCc1cccnc1)C1=Cc2ccccc2OC1	-7%	-1%	2%	-5%	23	40*
c1ccc2c(CN3CCN(Cc4c[nH]c5ccccc45)CC3)c[nH]c2c1	-5%	nt	nt	nt	nt	nt
C=CCn1c(Cn2c(-c3cnccn3)nc3ccccc32)nc2ccccc21	nt	nt	3%	nt	nt	nt
COc1ccc(F)cc1-c1cc(NC=O)c2ncc(-c3cc(OC)c(OC)c(OC)c3)n2c1	nt	nt	-2%	nt	nt	nt
COc1ccc(CC(=O)O/N=C(\N)c2ccccn2)cc1OC	10%	11%	0%	1%	35*	55*
Cc1ccc2nc(SCn3nnc4ccccc4c3=O)[nH]c2c1	15%	1%	-17%	-3%	65*	98*
COc1ccc([C@H]2CC(=O)C[C@@H](CCn3cc(Cc4ccccc4)nn3)O2)cc1	nt	nt	-1%	nt	nt	nt
Cn1ncc2c(Nc3cc(Cl)cc(Cl)c3)ncnc21	-22%	-11%	0%	5%	-3	1
COc1ccc(NC(=O)CCCc2ccccc2)c(OC)c1	-22%	-1%	0%	3%	19*	nt
COc1ccc(C2=NOC(C(=O)NCc3ccccc3)C2)cc1 (centres undefined)	8%	-7%	-1%	-3%	5	34*
COc1cc(C(=O)NCC(c2ccccc2)N(C)C)ccc1OCc1c(C)noc1C (centres undefined)	nt	1%	1%	nt	nt	nt
C=CC[N+]1([C@H]2C[C@H]3[C@@H]4CC[C@H]5C[C@H](OC(C)=O)[C@@H](N6CCCCC6)C[C@]5(C)[C@H]4CC[C@]3(C)[C@H]2OC(=O)CC)CCCCC1	nt	nt	-7%	nt	nt	nt
O=C(Nc1nc(-c2cccnc2)cs1)c1ccc([N+](=O)[O-])cc1	2%	0%	-10%	1%	12	-1
O=C(COc1ccccc1F)Nc1ccc2c(c1)OCCO2	-6%	-1%	14%	-2%	56*	103*
N#Cc1cc2ccccc2nc1SCc1ccccn1	-144%	-20%	-2%	-3%	59*	147*
